Assay results reported in PubChem BioAssay (NCI).
This is part of a sample that, as a whole, favours compounds with a hit. Of some 83,000 tested, about 20% had one in any assay.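 Note: values are percent growth. 100 is the growth of untreated cells, values between 100 and 0 indicate rising inhibition; between -100 and 0 indicates cell death.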 Unmarked numbers belong to inactive results. Active and inactive are the calls of the source. Rule for the calls: active = growth percent below 10; inactive = the rest.

Legend:
Experiment in all cases: NCI-60 one-dose screen, 48 h (100 = growth as untreated, 0 = no growth, -100 = all killed)
Conditions in all cases: 10 µM unless noted
SK-MEL-2 melanoma = system: SK-MEL-2 melanoma
EKVX NSCLC = system: EKVX NSCLC
SN12C renal = system: SN12C renal
UO-31 renal = system: UO-31 renal
TK-10 renal = system: TK-10 renal
ACHN renal = system: ACHN renal
CAKI-1 renal = system: CAKI-1 renal
A498 renal = system: A498 renal
CCRF-CEM leukemia = system: CCRF-CEM leukemia
MOLT-4 leukemia = system: MOLT-4 leukemia
SR leukemia = system: SR leukemia
RPMI-8226 leukemia = system: RPMI-8226 leukemia
OVCAR-8 ovarian = system: OVCAR-8 ovarian
OVCAR-5 ovarian = system: OVCAR-5 ovarian
OVCAR-4 ovarian = system: OVCAR-4 ovarian
SK-OV-3 ovarian = system: SK-OV-3 ovarian
IGROV1 ovarian = system: IGROV1 ovarian
OVCAR-3 ovarian = system: OVCAR-3 ovarian
HS 578T breast = system: HS 578T breast
NCI/ADR-RES ovarian = system: NCI/ADR-RES ovarian

| Structure (SMILES) | growth (SK-MEL-2 melanoma) | growth (EKVX NSCLC) [%] | growth (SN12C renal) [%] | growth (UO-31 renal) | growth (TK-10 renal) [%] | growth (ACHN renal) | growth (CAKI-1 renal) | growth (A498 renal) | growth (CCRF-CEM leukemia) | growth (MOLT-4 leukemia) | growth (SR leukemia) | growth (RPMI-8226 leukemia) | growth (OVCAR-8 ovarian) [%] | growth (OVCAR-5 ovarian) [%] | growth (OVCAR-4 ovarian) [%] | growth (SK-OV-3 ovarian) | growth (IGROV1 ovarian) | growth (OVCAR-3 ovarian) | growth (HS 578T breast) | growth (NCI/ADR-RES ovarian) |
| --- | --- | --- | --- | --- | --- | --- | --- | --- | --- | --- | --- | --- | --- | --- | --- | --- | --- | --- | --- | --- |
| Cc1cc([N+](=O)[O-])ccc1NC(=O)c1ccc2c(c1)nc(-c1ccccc1)n2C1CCCCC1 | 87.4% | 73 | 98.6 | 62.4% | 84.3 | 89.6% | 70.3% | 122% | 68.5% | 52% | 39.5% | 76.2% | 87.6 | 95.5 | 95.2 | 100% | 111% | 92.8% | 88.1% | 87.9% |
| COc1cccc(/C=C2\CCc3ccccc3C2=O)c1 | 82.9% | 87.9 | 84.6 | 72.5% | 94.4 | 95.7% | 77.3% | 95.2% | 37.7% | 71.6% | 21% | 6.5% (active) | 92.5 | 85.9 | 88.5 | 86.5% | 80.7% | 89.5% | 87.4% | 71.4% |
| CN1C(=O)N(C)C2C1NN=c1s/c(=C\c3ccc(F)cc3)c(=O)n12 (stereo not given) | 48.6% | 63.8 | 36.3 | 39.8% | 65.1 | 39.2% | 29.1% | 9.72% (active) | 18.1% | 23.2% | 26.8% | 66.5% | 29.5 | 48.6 | 28.6 | 33.1% | 11% | 7.29% (active) | 14.8% | 10.3% |
| COc1nc2ccccc2cc1/C=C1/C=C(c2ccccc2)NC1=O | 19% | 52.5 | 40.6 | 41.2% | 87.5 | 40.9% | 31.9% | 35.9% | 41.1% | 21.5% | 20% | 53.7% | 44.8 | 85.4 | 65 | 50.3% | 39% | 17.2% | 25.8% | 32.8% |
| CS(=O)(=O)c1cccc(Nc2ncc3cc(-c4ccccc4Cl)ccc3n2)c1 | -25.6% (active) | 23.9 | 11 | -3.98% (active) | 19.5 | 2.93% (active) | 9.3% (active) | 5.57% (active) | 9.21% (active) | 5.83% (active) | 0.145% (active) | 1.72% (active) | 11.3 | 32.2 | 39 | -2.26% (active) | 4.09% (active) | 22.1% | 3.45% (active) | -1.15% (active) |
| COc1cccc(NC(=O)c2sc3nc(C)c(C(=O)c4ccccc4)cc3c2N)c1 | 93.7% | 69.1 | 94.4 | 93% | 102 | 96.6% | 63.2% | -2.09% (active) | 99% | 115% | 45.4% | 94.5% | 98.8 | 97.5 | 87.9 | 41% | 91.7% | 92.9% | 72.9% | 98.1% |
| O=CN1N=C(c2cccc(Nc3ccncc3)c2)CC1c1ccc2c(c1)OCO2 (stereo not given) | 85.5% | 67.6 | 99.3 | 86.9% | 109 | 97.2% | 80.7% | 96.5% | 86.1% | 92.3% | 82.1% | 80% | 91.3 | 98.5 | 82.7 | 78.6% | 102% | 99.6% | 94.2% | 101% |
| COCCNC(=O)Cc1cc(-c2ccc(Cl)cc2)n(-c2ccccc2)c1C | 90.7% | 85.4 | 87.6 | 71.1% | 95.3 | 92.5% | 73.5% | 89.9% | 88.1% | 90% | 61.9% | 63% | 85.8 | 90 | 67.1 | 95% | 88.6% | 116% | 107% | 86.1% |
